Measured values as given in PubChem BioAssay AID1159580 (chemical genetic matrix, 2015).
Among all 5,500 compounds or so, about 2,000 (36%) were called active. Inconclusive results (about 18%) are left out. No stated cut-off is given here; in the data, active means normalized growth mostly below about 0.91 (no sharp cut-off); inconclusive means no clear call, values can overlap the other calls; inactive means mostly above about 0.92. Some of the results follow.

Assay: chemical genetic growth profiling, strain panel (AID 1159580);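 further: tested at 20 µM; growth read once vehicle control cultures reached saturation at 30 °C; 1 = growth at the plate median or of vehicle wells; lower values mean less growth of the strain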
Conditions: S. cerevisiae deletion strains, growth OD

Measured: normalized growth

CC(=O)NC(C(=O)O)C(C)(C)SN=O (centres undefined)
inactive: locus YAL013W, strain DEP1, active compounds read low 1.02 | locus YAL021C, strain ccr4, active compounds read low 1.01 | locus YAL026C, strain drs2, active compounds read low 0.992 | locus YAL030W, strain snc1, active compounds read low 0.991 | locus YBL061C, strain skt5, active compounds read low 0.984 | locus YBR009C, strain hhf1, active compounds read low 1 | locus YBR021W, strain FUR4, active compounds read low 0.977 | locus YBR023C, strain chs3, active compounds read low 0.994 | locus YBR171W, strain sec66, active compounds read low 0.993 | locus YBR229C, strain ROT2, active compounds read low 1.01 | locus YBR231C, strain swc5, active compounds read low 0.996 | locus YBR279W, strain paf1, active compounds read low 0.986 | locus YCL011C, strain gbp2, active compounds read low 0.996 | locus YCL016C, strain dcc1, active compounds read low 0.985 | locus YCL029C, strain bik1, active compounds read low 0.981 | locus YCL061C, strain MRC1, active compounds read low 0.999 | locus YCL069W, strain vba3, active compounds read low 0.991 | locus YCR088W, strain abp1, active compounds read low 0.983 | locus YDL005C, strain med2, active compounds read low 0.977 | locus YDL035C, strain GPR1, active compounds read low 1 | locus YDL040C, strain nat1, active compounds read low 0.996 | locus YDL074C, strain BRE1, active compounds read low 1.06 | locus YDL101C, strain DUN1, active compounds read low 1 | locus YDL134C, strain PPH21, active compounds read low 1.01 | locus YDL185W, strain tfp1, active compounds read low 0.98 | locus YDL192W, strain arf1, active compounds read low 0.999 | locus YDR001C, strain nth1, active compounds read low 0.984 | locus YDR069C, strain doa4, active compounds read low 0.984 | locus YDR101C, strain arx1, active compounds read low 1 | locus YDR137W, strain rgp1, active compounds read low 1.04 | locus YDR150W, strain NUM1, active compounds read low 0.978 | locus YDR159W, strain sac3, active compounds read low 0.997 | locus YDR162C, strain NBP2, active compounds read low 1.03 | locus YDR195W, strain ref2 0.949 | locus YDR297W, strain sur2, active compounds read low 0.98 | locus YDR318W, strain mcm21, active compounds read low 1 | locus YDR334W, strain swr1, active compounds read low 0.976 | locus YDR335W, strain msn5, active compounds read low 0.982 | locus YDR388W, active compounds read low 1 | locus YDR392W, strain spt3, active compounds read low 0.98 | locus YDR502C, strain sam2, active compounds read low 1 | locus YEL003W, strain gim4, active compounds read low 0.988 | locus YEL037C, strain rad23, active compounds read low 0.984 | locus YEL061C, strain CIN8 (second series), active compounds read low 0.989 | locus YEL061C, strain CIN8, active compounds read low 1 | locus YER015W, strain faa2, active compounds read low 0.996 | locus YER016W, strain bim1, active compounds read low 0.991 | locus YER110C, active compounds read low 0.984 | locus YER111C, strain swi4, active compounds read low 0.981 | locus YER155C, strain BEM2 (second series), active compounds read low 0.989 | locus YER155C, strain BEM2, active compounds read low 1 | locus YER167W, strain BCK2, active compounds read low 0.995 | locus YFR010W, strain ubp6, active compounds read low 0.976 | locus YGL078C, strain dbp3, active compounds read low 0.99 | locus YGL086W, strain mad1, active compounds read low 0.988 | locus YGL167C, strain pmr1, active compounds read low 0.99 | locus YGL173C, strain kem1, active compounds read low 0.995 | locus YGL227W, strain vid30, active compounds read low 0.992 | locus YGL240W, strain doc1, active compounds read low 0.989 | locus YGL248W, strain PDE1, active compounds read low 1.01 | locus YGL253W, strain hxk2, active compounds read low 0.983 | locus YGR078C, strain PAC10, active compounds read low 1.02 | locus YGR135W, strain pre9, active compounds read low 1 | locus YGR229C, strain SMI1, active compounds read low 1.05 | locus YGR252W, strain gcn5, active compounds read low 1.01 | locus YHR013C, strain ard1, active compounds read low 0.972 | locus YHR027C, strain rpn1, active compounds read low 1.01 | locus YHR030C, strain SLT2, active compounds read low 1 | locus YHR079C, strain IRE1 (second series), active compounds read low 0.999 | locus YHR094C, strain hxt1, active compounds read low 0.98 | locus YHR129C, strain ARP1, active compounds read low 0.998 | locus YHR142W, strain chs7, active compounds read low 0.978 | locus YHR200W, strain rpn10, active compounds read low 0.992 | locus YIL066C, strain RNR3, active compounds read low 1.01 | locus YIL073C, strain SPO22, active compounds read low 0.913 | locus YIL125W, strain kgd1, active compounds read low 0.99 | locus YIR030C, strain dcg1, active compounds read low 1 | locus YJL092W, strain hpr5, active compounds read low 0.983 | locus YJL095W, strain BCK1 (second series), active compounds read low 0.989 | locus YJL095W, strain BCK1, active compounds read low 1.07 | locus YJL115W, strain asf1, active compounds read low 0.986 | locus YJL129C, strain trk1, active compounds read low 0.995 | locus YJL134W, strain LCB3, active compounds read low 1 | locus YJL154C, strain vps35, active compounds read low 0.975 | locus YJL164C, strain tpk1, active compounds read low 1 | locus YJL166W, strain qcr8, active compounds read low 0.996 | locus YJL168C, strain set2, active compounds read low 1.01 | locus YJL187C, strain SWE1 (second series), active compounds read low 1 | locus YJL187C, strain SWE1, active compounds read low 0.989
